Giardia FBPA inh: blocks Giardia fructose-bisphosphate aldolase activity | A8B2U2 | purified Giardia FBPA | Potency, µM (top dose mostly 59.6 µM), without a hit: top-dose activity, negative = inhibition, most hits filed as inhibitors | hit rate 0.71% among 290,000; further: potency means the concentration at half of the fitted maximal effect; on the % scale 0 is the no-effect control and ±100 the full control effect; nearly all actives have a fitted effect of over 55% in size
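40 nM FBPA preincubated 10 min at RT with compound (up to 57.5 uM final), then substrate plus GAPDH/TPI/NAD/arsenate coupling and diaphorase/resazurin added. Fluorescence read after 20 min at RT, 525/598 nm.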
LmPK inhibitor: blocks Leishmania mexicana pyruvate kinase activity; AID 1721; hit rate 0.37% among 290,000; Potency, µM (titrated, usually from 57.5 µM), inactives show at the top dose activity change, negative = inhibition, actives largely listed as inhibitors; purified LmPK, Kinase-Glo ATP luminescence, 1 h; Q27686; further: potency means the concentration at half of the fitted maximal effect; on the % scale 0 is the no-effect control and ±100 the full control effect
Target sequence (Q27686 whole entry, looked up): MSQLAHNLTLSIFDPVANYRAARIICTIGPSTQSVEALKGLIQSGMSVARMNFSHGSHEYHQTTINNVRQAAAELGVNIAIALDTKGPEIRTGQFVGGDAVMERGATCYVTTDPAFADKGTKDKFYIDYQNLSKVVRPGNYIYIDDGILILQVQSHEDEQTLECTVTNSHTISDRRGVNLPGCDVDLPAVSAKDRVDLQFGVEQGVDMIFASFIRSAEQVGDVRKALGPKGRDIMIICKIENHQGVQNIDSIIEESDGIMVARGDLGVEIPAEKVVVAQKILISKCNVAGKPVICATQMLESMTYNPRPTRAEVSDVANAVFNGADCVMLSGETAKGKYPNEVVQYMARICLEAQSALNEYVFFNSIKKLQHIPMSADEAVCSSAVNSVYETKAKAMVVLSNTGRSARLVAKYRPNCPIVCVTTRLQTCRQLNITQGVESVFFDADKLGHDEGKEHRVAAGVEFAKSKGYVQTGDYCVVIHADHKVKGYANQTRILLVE
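Kinase-Glo luminescence read after 1 h RT reaction of 0.1 nM LmPK with 0.5 mM PEP and 0.1 mM ADP. Activity scaled between uninhibited and enzyme-free controls.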
Shiga toxin inh: blocks Shiga toxin action in Vero cells | Vero cells, Shiga toxin protein synthesis inhibition reporter | inhibition, % at 38.7 µM | hit rate 9.2% among 290,000; in the data active means inhibition mostly above about 28%, no sharp cut-off; inactive means mostly below about 43%; further: 0% is about no effect
Sm TGR block: S. mansoni TGR enzyme inhibition; Q962Y6; purified TGR, DTNB reduction, TNB absorbance 405 nm; Potency, µM (highest dose often 114 µM), for inactives: top-dose activity change, negative = inhibition, usual class: inhibitors; hit rate 3% among 360,000; further: potency means the concentration at half of the fitted maximal effect; on the % scale 0 is the no-effect control and ±100 the full control effect; nearly all actives have a fitted effect of over 60% in size
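TGR 20 nM + NADPH 100 uM (dispensed conc.), cpd preinc 15 min RT; start with NADPH (500 uM addition) then DTNB (15 mM addition). Kinetic TNB absorbance, 405 nm filter. Four-parameter Hill fit across titration.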
Tb PYK inh: T. brucei pyruvate kinase inhibition | hit rate 0.12% among 410,000 | AID 624173 | Q57TT1 | Potency, µM (series often up to 76.8 µM), without a hit: at the highest dose activity, negative = inhibition, actives largely listed as inhibitors | TbPYK enzyme, Kinase-Glo Plus ATP luminescence, 45 min; further: potency means the concentration at half of the fitted maximal effect; on the % scale 0 is the no-effect control and ±100 the full control effect; nearly all actives have a fitted effect of over 50% in size
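Luminescent Kinase-Glo Plus end-point after 45 min room-temperature reaction of T. brucei pyruvate kinase started with 130 uM ADP (final). Buffer TEA 50 mM pH 7.2 with KCl, MgCl2, BSA, Tween-20; titration-based qHTS with fitted concentration-effect curves.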
Cycloheximide cs: counter-screen for Shiga toxin inhibitors: cycloheximide protein synthesis inhibition | cell reporter, cycloheximide protein synthesis inhibition counterscreen | max response, % | hit rate 12% among 300,000 | AID 2314; in the data active means max response mostly above about 13%, no sharp cut-off; inactive means mostly below about 14%; further: read at 38.3 µM for the half of the compounds with a filed dose; 0% is about no effect
* marks the source's active call; other numbers are inactive results; ? = inconclusive; · = not tested or not shown; + = active, no number; [ ] = another dose, or the depositor's remark. The entries come from a sample that favours hits as a whole. Unless noted, the call rests on the fitted dose curve; in most records, active means well fitted curve in the direction sought with a large enough effect; inconclusive means small, poorly fitted or top-dose-only effect, or another doubt; inactive means no such curve, though single readings can be large; an effect the other way counts as inactive or inconclusive.

SMILES | Giardia FBPA inh | LmPK inhibitor | Shiga toxin inh | Sm TGR block | Tb PYK inh | Cycloheximide cs
CC(=O)NC12CC3CC(C1)CC(C(=O)Nc1nc4ccc(F)cc4s1)(C3)C2 | · | 3% | 71* | 4% | -5% | 45*
Cc1cccc(NC2=C(Cl)C(=O)OC2OC(C)C)c1 (stereo not drawn) | 4% | 1% | -2 | -1% | 2% | 2
CS/C(N)=C(C#N)/C(C#N)=C(\N)SC | -17% | · | 17 | · | · | 6
O=C(CCSCc1cccc(Cl)c1)NCc1ccc(F)cc1Cl | · | · | · | 5% | -2% | ·
COc1cc(/C=C/C(=O)c2ccc(C)cc2)ccc1OCC#N | -9% | -4% | 107* | -3% | 5% | 81*
CNc1ccc(OC(F)F)cc1C(=O)c1ccccc1 | 2% | 4% | -18 | -1%[11.4 µM] | 2% | -1
O=C(O)CSc1cc(NS(=O)(=O)c2cccc([N+](=O)[O-])c2)c2ccccc2c1O | 2.5µM* | 14µM* | 11 | 1.8µM* | ? | 13*
Nc1ccccc1SCc1csc(-c2ccc(Cl)cc2)n1 | -12% | 5% | 113* | 9% | -11% | 44*
CC(=O)Nc1ccc(C(=O)N/C(=C/c2ccccc2)C(=O)Nc2cccc(C(=O)O)c2)cc1 | 3% | 1% | 1 | · | -3% | -3
CCOC(=O)c1oc2ccccc2c1NC(=O)CCl | 3% | -4% | -8 | 5.6µM* | -1% | -4
CCS(=O)(=O)Nc1cc(-c2cn3ccc(C)cc3n2)ccc1C | · | · | · | -1% | 1% | ·
CC1(C)SC2[C@@H](N=CN3CCCCCC3)C(=O)N2[C@H]1C(=O)O (stereo partly drawn) | · | · | · | · | 4% | ·
O=C/C(=C\Nc1ccccn1)c1nc2ccccc2o1 | -25% | 3% | + | -6% | 2% | 27*
COc1ccc(C2C3=C(CCCC3=O)Nc3ccc4ncccc4c32)cc1OC (stereo not drawn) | -17% | 6% | 38 | 20µM* | -1% | 35*
CC(C)(C)c1ccc(-c2nc(NCc3cccnc3)c3ccccc3n2)cc1 | 2% | -2% | 76* | -10% | -2% | 51*
CC1(C)O[C@H]2[C@@H](O1)[C@@H](C(=O)Nc1ccccc1O)O[C@@H]1OC(C)(C)O[C@@H]12 | · | · | · | 9% | -1% | ·
Cc1ccn2c(c1)nc(=S)n2C(=O)c1ccco1 | -1% | ? | 74* | -17% | · | 39*
Cc1ccc(S(=O)(=O)N2CCCc3ccccc32)cc1 | · | · | · | · | -9% | ·
O=C(Cc1c[nH]c2ccccc12)NCc1ccc(Cl)cc1Cl | -15% | 5% | 45* | -6% | -3% | 12
Cc1cccc(NC(=O)NC(C)CCc2ccccc2)c1 (stereo not drawn) | 1% | 0% | 13 | -2% | 0% | 21*
Cc1ccc(Cl)c(NC(=O)CSc2n[nH]c(=O)n2C2CC2)c1Cl | · | · | · | -1% | -5% | ·
COc1ccc(-c2cccc(C(=O)NCC(=O)O)c2)cc1 | 7% | -1% | 35* | 7% | -6% | 23*
O=C(CCc1ccccc1)N1CCc2c([nH]c3ccccc23)C1c1ccc(F)cc1 (stereo not drawn) | · | · | · | 48% | 4% | ·
COc1ccc(N2CCN(C(=O)CSc3nc(-c4ccc(C(C)C)cc4)no3)CC2)cc1 | · | · | · | 2% | 0% | ·
Cc1ccccc1OCc1nc2ccccc2c(=O)n1/N=C/c1cn[nH]c1-c1ccccc1 | -3% | 0% | 30 | 1% | -20% | 7
SMILES | Giardia FBPA inh | LmPK inhibitor | Shiga toxin inh | Sm TGR block | Tb PYK inh | Cycloheximide cs
O=C(CSC(=S)N1CCOCC1)Nc1ccc(S(=O)(=O)Nc2ncccn2)cc1 | ? | 6% | -5 | -9% | 1% | 9
CC(=O)Nc1ccc(S(=O)(=O)NCc2ccc3[nH]c(C)cc3c2)cc1 | -13% | 0% | 9 | ? | 6% | 2
CN(C(=O)c1cc(-c2ccccc2O)on1)c1ccccc1 | · | · | · | 4% | 0% | ·
O=C(c1ccc2c(c1)OCCO2)N1CCN(Cc2ccccc2)CC1 | -3% | -5% | 38 | 25% | -16% | 15*
O=C(Nc1ccccc1)Nc1nnc(-c2ccccc2)s1 | 6% | 6% | 9 | 1% | 2% | 19
CCOC(=O)c1ccc(Nc2ncnc3ccccc23)cc1 | -15% | -10% | 48 | 6% | 0% | 46*
CC(=O)OCCn1c([N+](=O)[O-])cnc1C=[N+]([O-])C1CCCCC1 | · | · | · | · | 2% | ·
C/C(=N\NC(=O)c1csc(C)c1C)c1ccc(Cl)s1 | -4% | 2% | 72* | -8% | -21% | 33*
CCOc1ccccc1O[C@@H](c1ccccc1)[C@@H]1CNCCO1 | -2% | · | · | · | -6% | ·
COC(=O)c1ccc(NC(=O)CS(=O)(=O)c2ccccc2)cc1 | 1% | -3% | 46 | 0% | -2% | 11*
O=C(CCC1CCCN(C(=O)c2cccnc2)C1)NCc1ccccc1F (stereo not drawn) | · | -13% | 3 | -6% | 0% | 17*
Cc1ccc(CS(=O)(=O)c2ncc(Cl)c(C(=O)Nc3nnc(C(C)C)s3)n2)cc1 | -17% | 2% | 75* | 18µM* | 7% | 52*
COc1ccc(NC2CC(=O)N(c3cccc([N+](=O)[O-])c3)C2=O)cc1 (stereo not drawn) | 0% | 0% | 15 | 56µM* | 1% | 14
CCc1ccc(S(=O)(=O)Nc2cc(SCC(=O)O)c(O)c3ccccc23)cc1 | 4.5µM* | ? | 30* | 6.3µM* | ? | 9
Cc1cccc(OCCCn2c(=O)sc3ccccc32)c1 | -10% | 6% | 60* | 23% | -3% | 44*
COc1ccc(C)cc1NC1=C(Cl)C(=O)N(C2CCCCC2)C1=O | · | 5% | 26 | 45µM* | -4% | 1
CCC(C)NC(=O)C1CN(S(=O)(=O)c2ccccc2)CCN1S(=O)(=O)c1ccccc1 (stereo not drawn) | 9% | -4% | 28 | -16% | 0% | 25*
O=C(Nc1cccc(Cl)c1N1CCCC1)c1cccc(-c2cc3ccccc3oc2=O)c1 | -8% | 1% | 39 | 8% | 1% | 26*
O=C(Nc1ccccc1N1CCOCC1)c1cc(-c2ccco2)nc2ccccc12 | -11% | 8% | -12 | ? | -2% | 3
CN(Cc1ccco1)c1cc(-c2cccc(NS(C)(=O)=O)c2)ncn1 | -5% | · | · | · | · | ·
CCc1ccc(NC(=O)N(Cc2c[nH]c3ccccc23)C2CCCCCC2)cc1 | · | · | 21 | -6% | -5% | 20
O=C(Nc1ccccc1-c1ccccc1)c1cccc([N+](=O)[O-])c1 | -2% | 2% | 122* | 19% | -18% | 31*
CCN(Cc1ccccc1)Cc1c(O)ccc2c(=O)c(-c3ccc(Cl)cc3)coc12 | · | · | · | -14% | -5% | ·
CCCS(=O)(=O)N1CCC(C(=O)Oc2ccc(OC)cc2)CC1 | -5% | -2% | -3 | 11% | -2% | 1
COc1ccc(-c2c(C)nn(-c3ccccc3)c2N)cc1 | -1% | 2% | 51 | 0% | 0% | 23*
CN=c1scc(C)n1/N=C/c1ccc(O)cc1 | 0% | 2% | 117* | -7% | -6% | 38*
CCCOc1cccc(C2c3c(oc4ccc(F)cc4c3=O)C(=O)N2Cc2ccc3c(c2)OCO3)c1 (stereo not drawn) | · | · | · | -5% | 1% | ·
Cc1csc(NC(=O)Cc2ccc(Cl)cc2)n1 | · | · | · | · | 0% | ·

High-throughput results (PubChem)
